Tests used:
Assay in all cases: DAPPL (digital affinity profiling via proximity ligation, sequencing); 10 mM Tris-HCl pH 7.5, 50 mM NaCl, 1 mM DTT, 4% glycerol, room temperature, 30 min; GST-TFs on glutathione beads, 16-mer random dsDNA library, 0.1% formaldehyde crosslink after washing; high values mean tight binding
Conditions in all cases: protein: recombinant; tags: N-terminal GST; dsDNA, one strand shown
[1] = target: T1, ERF (Homo sapiens, UniProt P50548 1-548)
T1 sequence: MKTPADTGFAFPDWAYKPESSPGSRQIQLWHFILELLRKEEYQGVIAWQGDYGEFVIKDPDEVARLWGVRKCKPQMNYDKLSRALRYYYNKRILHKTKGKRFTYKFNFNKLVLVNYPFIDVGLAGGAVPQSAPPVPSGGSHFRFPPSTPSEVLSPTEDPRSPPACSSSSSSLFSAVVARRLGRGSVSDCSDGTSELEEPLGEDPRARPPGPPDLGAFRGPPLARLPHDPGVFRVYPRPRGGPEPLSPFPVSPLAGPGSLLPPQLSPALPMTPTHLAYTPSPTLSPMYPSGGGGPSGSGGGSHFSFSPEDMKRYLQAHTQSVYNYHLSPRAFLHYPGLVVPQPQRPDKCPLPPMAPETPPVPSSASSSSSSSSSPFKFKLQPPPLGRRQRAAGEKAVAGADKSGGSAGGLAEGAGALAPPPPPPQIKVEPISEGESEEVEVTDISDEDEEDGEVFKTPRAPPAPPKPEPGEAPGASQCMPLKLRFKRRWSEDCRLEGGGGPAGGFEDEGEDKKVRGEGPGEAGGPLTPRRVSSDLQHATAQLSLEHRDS
Summary of the method: (§1)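 Yeast served to express human transcription factors as GST fusions, which were then captured on glutathione beads and labelled with DNA barcodes. Pooled with a tag-only sample, they were incubated with 200 nmole of a 16-mer random double-stranded DNA library for 30 min at room temperature in Tris/NaCl/DTT/glycerol buffer, washed, crosslinked with 0.1% formaldehyde, ligated by proximity, amplified by PCR and sequenced. Dividing each hexamer's read frequency for a factor by its frequency for the tag-only sample gives the binding signal.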

[2] = target: T2, ETV3L (Homo sapiens, UniProt Q6ZN32 1-361)
T2 sequence: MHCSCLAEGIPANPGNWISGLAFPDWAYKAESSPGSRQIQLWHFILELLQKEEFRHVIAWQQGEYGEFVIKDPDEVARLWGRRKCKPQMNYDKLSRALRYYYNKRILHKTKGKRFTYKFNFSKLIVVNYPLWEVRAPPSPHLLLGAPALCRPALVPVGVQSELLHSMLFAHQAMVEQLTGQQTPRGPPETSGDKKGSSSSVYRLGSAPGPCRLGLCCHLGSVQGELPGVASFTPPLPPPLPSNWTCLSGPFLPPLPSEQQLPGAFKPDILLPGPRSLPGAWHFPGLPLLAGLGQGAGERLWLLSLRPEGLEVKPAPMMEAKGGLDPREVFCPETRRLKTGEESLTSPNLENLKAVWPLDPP
Summary of the method: as §1

[3] = target: T3, ETS2 (Homo sapiens, UniProt P15036 1-469)
T3 sequence: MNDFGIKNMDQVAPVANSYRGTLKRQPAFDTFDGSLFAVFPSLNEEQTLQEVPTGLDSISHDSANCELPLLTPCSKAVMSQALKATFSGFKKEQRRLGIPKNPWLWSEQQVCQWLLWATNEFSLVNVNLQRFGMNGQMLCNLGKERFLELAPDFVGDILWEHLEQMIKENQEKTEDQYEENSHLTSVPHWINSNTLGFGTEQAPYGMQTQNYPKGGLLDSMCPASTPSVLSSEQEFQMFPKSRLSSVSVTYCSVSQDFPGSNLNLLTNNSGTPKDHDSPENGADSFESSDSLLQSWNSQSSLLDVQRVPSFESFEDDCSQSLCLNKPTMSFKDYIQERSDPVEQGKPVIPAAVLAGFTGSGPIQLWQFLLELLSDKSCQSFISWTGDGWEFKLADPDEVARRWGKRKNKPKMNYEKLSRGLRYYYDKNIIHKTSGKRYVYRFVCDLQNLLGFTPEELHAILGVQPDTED
Summary of the method: as §1

[4] = target: T4, SPDEF (Homo sapiens, UniProt O95238 1-335)
T4 sequence: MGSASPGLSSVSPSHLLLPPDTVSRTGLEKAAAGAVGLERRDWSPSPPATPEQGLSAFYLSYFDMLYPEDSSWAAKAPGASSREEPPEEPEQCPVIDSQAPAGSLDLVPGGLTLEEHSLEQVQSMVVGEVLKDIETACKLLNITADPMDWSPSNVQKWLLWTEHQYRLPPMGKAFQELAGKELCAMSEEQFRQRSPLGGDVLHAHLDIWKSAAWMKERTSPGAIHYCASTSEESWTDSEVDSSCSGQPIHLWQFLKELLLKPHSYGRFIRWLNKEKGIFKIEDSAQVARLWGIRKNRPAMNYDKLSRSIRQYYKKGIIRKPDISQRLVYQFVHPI
Summary of the method: as §1

[5] = target: T5, ETV7 (Homo sapiens, UniProt Q9Y603 1-341)
T5 sequence: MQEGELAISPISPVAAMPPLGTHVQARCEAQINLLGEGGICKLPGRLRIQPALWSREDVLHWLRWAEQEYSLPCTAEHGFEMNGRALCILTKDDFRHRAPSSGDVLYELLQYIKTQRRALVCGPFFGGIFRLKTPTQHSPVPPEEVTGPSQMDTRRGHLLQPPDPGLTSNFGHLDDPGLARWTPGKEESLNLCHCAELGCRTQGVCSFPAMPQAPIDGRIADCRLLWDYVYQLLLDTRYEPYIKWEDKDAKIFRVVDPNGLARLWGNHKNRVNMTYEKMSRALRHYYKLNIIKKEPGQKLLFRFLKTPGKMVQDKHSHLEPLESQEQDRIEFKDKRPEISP
Summary of the method: as §1

[6] = target: T6, ELF5 (Homo sapiens, UniProt Q9UKW6-2 1-255)
T6 sequence: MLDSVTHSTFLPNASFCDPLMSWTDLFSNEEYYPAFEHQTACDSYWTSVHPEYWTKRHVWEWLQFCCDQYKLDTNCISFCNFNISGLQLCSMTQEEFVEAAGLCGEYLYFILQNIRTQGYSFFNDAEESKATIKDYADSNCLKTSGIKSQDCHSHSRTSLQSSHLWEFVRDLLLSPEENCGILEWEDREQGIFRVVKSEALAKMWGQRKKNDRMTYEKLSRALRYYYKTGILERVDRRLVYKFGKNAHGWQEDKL
Summary of the method: as §1

[7] = target: T7, ETV3 (Homo sapiens, UniProt P41162-2 1-143)
T7 sequence: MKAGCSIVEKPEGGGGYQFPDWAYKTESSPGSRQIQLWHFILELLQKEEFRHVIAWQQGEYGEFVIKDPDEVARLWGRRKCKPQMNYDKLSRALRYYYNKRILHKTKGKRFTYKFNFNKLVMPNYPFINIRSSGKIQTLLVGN
Summary of the method: as §1

[8] = target: ETV6 (Homo sapiens, UniProt P41212 1-452)
ETV6, sequence (P41212 whole entry): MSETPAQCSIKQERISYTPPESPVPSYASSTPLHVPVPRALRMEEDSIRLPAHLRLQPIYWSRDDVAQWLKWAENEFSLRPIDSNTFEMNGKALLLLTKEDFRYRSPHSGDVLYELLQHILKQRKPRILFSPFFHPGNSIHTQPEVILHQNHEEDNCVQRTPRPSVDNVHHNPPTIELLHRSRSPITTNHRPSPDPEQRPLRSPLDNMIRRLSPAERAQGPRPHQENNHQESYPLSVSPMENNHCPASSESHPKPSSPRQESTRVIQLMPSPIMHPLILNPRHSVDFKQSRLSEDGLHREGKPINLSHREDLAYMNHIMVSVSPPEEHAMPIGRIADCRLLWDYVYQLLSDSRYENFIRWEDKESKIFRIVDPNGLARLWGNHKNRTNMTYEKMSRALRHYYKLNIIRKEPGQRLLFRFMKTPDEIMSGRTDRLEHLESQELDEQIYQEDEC
Summary of the method: as §1

Row | Sequence | binding signal [1] | binding signal [2] | binding signal [3] | binding signal [4] | binding signal [5] | binding signal [6] | binding signal [7] | binding signal [8]
1 | GATCTC | 1.22 fold enrichment (6-mer frequency, TF over GST control) | 1.25 fold enrichment (6-mer frequency, TF over GST control) | 1.31 fold enrichment (6-mer frequency, TF over GST control) | 1.42 fold enrichment (6-mer frequency, TF over GST control) | 1.29 fold enrichment (6-mer frequency, TF over GST control) | 1.21 fold enrichment (6-mer frequency, TF over GST control) | 1.29 fold enrichment (6-mer frequency, TF over GST control) | 1.15 fold enrichment (6-mer frequency, TF over GST control)
2 | TATATA | 1.24 fold enrichment (6-mer frequency, TF over GST control) | 1.23 fold enrichment (6-mer frequency, TF over GST control) | 1.31 fold enrichment (6-mer frequency, TF over GST control) | 1.35 fold enrichment (6-mer frequency, TF over GST control) | 1.27 fold enrichment (6-mer frequency, TF over GST control) | 1.23 fold enrichment (6-mer frequency, TF over GST control) | 1.34 fold enrichment (6-mer frequency, TF over GST control) | 1.28 fold enrichment (6-mer frequency, TF over GST control)
3 | AAACCT | 1.18 fold enrichment (6-mer frequency, TF over GST control) | 1.07 fold enrichment (6-mer frequency, TF over GST control) | 1.13 fold enrichment (6-mer frequency, TF over GST control) | 1.05 fold enrichment (6-mer frequency, TF over GST control) | 1.16 fold enrichment (6-mer frequency, TF over GST control) | 1.13 fold enrichment (6-mer frequency, TF over GST control) | 1.1 fold enrichment (6-mer frequency, TF over GST control) | 1.16 fold enrichment (6-mer frequency, TF over GST control)
4 | CTTGCT | 1.36 fold enrichment (6-mer frequency, TF over GST control) | 1.37 fold enrichment (6-mer frequency, TF over GST control) | 1.21 fold enrichment (6-mer frequency, TF over GST control) | 1.23 fold enrichment (6-mer frequency, TF over GST control) | 1.52 fold enrichment (6-mer frequency, TF over GST control) | 1.27 fold enrichment (6-mer frequency, TF over GST control) | 1.33 fold enrichment (6-mer frequency, TF over GST control) | 1.36 fold enrichment (6-mer frequency, TF over GST control)
5 | CATATT | 1.32 fold enrichment (6-mer frequency, TF over GST control) | 1.29 fold enrichment (6-mer frequency, TF over GST control) | 1.22 fold enrichment (6-mer frequency, TF over GST control) | 1.24 fold enrichment (6-mer frequency, TF over GST control) | 1.19 fold enrichment (6-mer frequency, TF over GST control) | 1.23 fold enrichment (6-mer frequency, TF over GST control) | 1.24 fold enrichment (6-mer frequency, TF over GST control) | 1.25 fold enrichment (6-mer frequency, TF over GST control)
6 | AATACC | 1.29 fold enrichment (6-mer frequency, TF over GST control) | 1.15 fold enrichment (6-mer frequency, TF over GST control) | 1.21 fold enrichment (6-mer frequency, TF over GST control) | 1.11 fold enrichment (6-mer frequency, TF over GST control) | 1.21 fold enrichment (6-mer frequency, TF over GST control) | 1.17 fold enrichment (6-mer frequency, TF over GST control) | 1.17 fold enrichment (6-mer frequency, TF over GST control) | 1.16 fold enrichment (6-mer frequency, TF over GST control)
7 | AAACAT | 1.45 fold enrichment (6-mer frequency, TF over GST control) | 1.46 fold enrichment (6-mer frequency, TF over GST control) | 1.48 fold enrichment (6-mer frequency, TF over GST control) | 1.51 fold enrichment (6-mer frequency, TF over GST control) | 1.44 fold enrichment (6-mer frequency, TF over GST control) | 1.51 fold enrichment (6-mer frequency, TF over GST control) | 1.48 fold enrichment (6-mer frequency, TF over GST control) | 1.52 fold enrichment (6-mer frequency, TF over GST control)
8 | ACGTCT | 1.12 fold enrichment (6-mer frequency, TF over GST control) | 1.29 fold enrichment (6-mer frequency, TF over GST control) | 1.26 fold enrichment (6-mer frequency, TF over GST control) | 1.12 fold enrichment (6-mer frequency, TF over GST control) | 1.29 fold enrichment (6-mer frequency, TF over GST control) | 1.09 fold enrichment (6-mer frequency, TF over GST control) | 1.17 fold enrichment (6-mer frequency, TF over GST control) | 1.19 fold enrichment (6-mer frequency, TF over GST control)
9 | TCGATT | 1.01 fold enrichment (6-mer frequency, TF over GST control) | 1.06 fold enrichment (6-mer frequency, TF over GST control) | 1.16 fold enrichment (6-mer frequency, TF over GST control) | 1.05 fold enrichment (6-mer frequency, TF over GST control) | 1.04 fold enrichment (6-mer frequency, TF over GST control) | 1.03 fold enrichment (6-mer frequency, TF over GST control) | 1.01 fold enrichment (6-mer frequency, TF over GST control) | 1.04 fold enrichment (6-mer frequency, TF over GST control)
10 | CGAACC | 1.12 fold enrichment (6-mer frequency, TF over GST control) | 1.15 fold enrichment (6-mer frequency, TF over GST control) | 1.14 fold enrichment (6-mer frequency, TF over GST control) | 1.23 fold enrichment (6-mer frequency, TF over GST control) | 1.11 fold enrichment (6-mer frequency, TF over GST control) | 1.09 fold enrichment (6-mer frequency, TF over GST control) | 1.07 fold enrichment (6-mer frequency, TF over GST control) | 1.1 fold enrichment (6-mer frequency, TF over GST control)
11 | AAGTAC | 1.42 fold enrichment (6-mer frequency, TF over GST control) | 1.39 fold enrichment (6-mer frequency, TF over GST control) | 1.59 fold enrichment (6-mer frequency, TF over GST control) | 1.92 fold enrichment (6-mer frequency, TF over GST control) | 1.65 fold enrichment (6-mer frequency, TF over GST control) | 1.69 fold enrichment (6-mer frequency, TF over GST control) | 1.62 fold enrichment (6-mer frequency, TF over GST control) | 1.85 fold enrichment (6-mer frequency, TF over GST control)
12 | AATTAC | 1.35 fold enrichment (6-mer frequency, TF over GST control) | 1.25 fold enrichment (6-mer frequency, TF over GST control) | 1.36 fold enrichment (6-mer frequency, TF over GST control) | 1.24 fold enrichment (6-mer frequency, TF over GST control) | 1.36 fold enrichment (6-mer frequency, TF over GST control) | 1.33 fold enrichment (6-mer frequency, TF over GST control) | 1.26 fold enrichment (6-mer frequency, TF over GST control) | 1.38 fold enrichment (6-mer frequency, TF over GST control)
13 | ATGTAA | 1.18 fold enrichment (6-mer frequency, TF over GST control) | 1.26 fold enrichment (6-mer frequency, TF over GST control) | 1.37 fold enrichment (6-mer frequency, TF over GST control) | 1.32 fold enrichment (6-mer frequency, TF over GST control) | 1.26 fold enrichment (6-mer frequency, TF over GST control) | 1.3 fold enrichment (6-mer frequency, TF over GST control) | 1.32 fold enrichment (6-mer frequency, TF over GST control) | 1.3 fold enrichment (6-mer frequency, TF over GST control)
14 | TTGTAA | 1.36 fold enrichment (6-mer frequency, TF over GST control) | 1.32 fold enrichment (6-mer frequency, TF over GST control) | 1.23 fold enrichment (6-mer frequency, TF over GST control) | 1.26 fold enrichment (6-mer frequency, TF over GST control) | 1.27 fold enrichment (6-mer frequency, TF over GST control) | 1.26 fold enrichment (6-mer frequency, TF over GST control) | 1.3 fold enrichment (6-mer frequency, TF over GST control) | 1.28 fold enrichment (6-mer frequency, TF over GST control)
15 | ACGTTC | 1.28 fold enrichment (6-mer frequency, TF over GST control) | 1.42 fold enrichment (6-mer frequency, TF over GST control) | 1.3 fold enrichment (6-mer frequency, TF over GST control) | 1.21 fold enrichment (6-mer frequency, TF over GST control) | 1.42 fold enrichment (6-mer frequency, TF over GST control) | 1.42 fold enrichment (6-mer frequency, TF over GST control) | 1.18 fold enrichment (6-mer frequency, TF over GST control) | 1.36 fold enrichment (6-mer frequency, TF over GST control)

— article PMC7862700, “An all-to-all approach to the identification of sequence-specific readers for epigenetic DNA modifications on cytosine”
